Columns and labels:
Test in all cases: SPOT peptide array binding signal intensity (averaged, normalized) (arbitrary units (background-subtracted, floor 0; scale differs between SH3 domains)); higher = stronger binding of the SH3 domain to the peptide
AgAbp1 = biological target: AgAbp1
How it was run: (§1)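 SH3 domains from four yeast species were expressed as GST fusions in E. coli BL21(DE3) and purified on glutathione Sepharose. Each was incubated at 10 μg/ml overnight at 4°C in TBS-based blocking buffer on cellulose membranes bearing synthetic 15-mer peptides, in which serines replaced cysteines. Bound protein was detected with anti-GST antibody, an HRP anti-mouse secondary and luminol, then imaged and quantified with Genespotter. The binding signal is the normalized, background-subtracted spot intensity averaged over replicates, in arbitrary units that are not the same from one domain to another.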

AgBbc1 = biological target: AgBbc1
How it was run: as §1

AgBem1-D1 = biological target: AgBem1-D1
How it was run: as §1

AgBzz1-D1 = biological target: AgBzz1-D1
How it was run: as §1

AgBzz1-D2 = biological target: AgBzz1-D2
How it was run: as §1

AgCyk3 = biological target: AgCyk3
How it was run: as §1

AgFus1 = biological target: AgFus1
How it was run: as §1

AgHof1 = biological target: AgHof1
How it was run: as §1

AgHse1 = biological target: AgHse1
How it was run: as §1

AgLsb1 = biological target: AgLsb1
How it was run: as §1

AgLsb4 = biological target: AgLsb4
How it was run: as §1

AgMyo5 = biological target: AgMyo5
How it was run: as §1

AgNbp2 = biological target: AgNbp2
How it was run: as §1

AgRvs167 = biological target: AgRvs167
How it was run: as §1

AgSho1 = biological target: AgSho1
How it was run: as §1

AgSla1-D1-D2 = biological target: AgSla1-D1-D2
How it was run: as §1

AgSla1-D3 = biological target: AgSla1-D3
How it was run: as §1

CaAbp1-D1 = biological target: CaAbp1-D1
How it was run: as §1

CaAbp1-D2 = biological target: CaAbp1-D2
How it was run: as §1

CaBbc1 = biological target: CaBbc1
How it was run: as §1

CaBem1-D1 = biological target: CaBem1-D1
How it was run: as §1

CaBzz1-D1 = biological target: CaBzz1-D1
How it was run: as §1

CaBzz1-D2 = biological target: CaBzz1-D2
How it was run: as §1

CaCyk3 = biological target: CaCyk3
How it was run: as §1

CaFus1 = biological target: CaFus1
How it was run: as §1

CaHof1 = biological target: CaHof1
How it was run: as §1

CaHse1 = biological target: CaHse1
How it was run: as §1

CaLsb1 = biological target: CaLsb1
How it was run: as §1

CaLsb4 = biological target: CaLsb4
How it was run: as §1

CaMyo5 = biological target: CaMyo5
How it was run: as §1

CaNbp2 = biological target: CaNbp2
How it was run: as §1

CaRvs167 = biological target: CaRvs167
How it was run: as §1

CaRvs167-3 = biological target: CaRvs167-3
How it was run: as §1

CaSho1 = biological target: CaSho1
How it was run: as §1

CaSla1-D1-D2 = biological target: CaSla1-D1-D2
How it was run: as §1

CaSla1-D3 = biological target: CaSla1-D3
How it was run: as §1

ScAbp1 = biological target: ScAbp1
How it was run: as §1

ScBbc1 = biological target: ScBbc1
How it was run: as §1

ScBem1-D1 = biological target: ScBem1-D1
How it was run: as §1

ScBzz1-D1 = biological target: ScBzz1-D1
How it was run: as §1

ScBzz1-D2 = biological target: ScBzz1-D2
How it was run: as §1

ScCyk3 = biological target: ScCyk3
How it was run: as §1

ScFus1 = biological target: ScFus1
How it was run: as §1

ScHof1 = biological target: ScHof1
How it was run: as §1

ScHse1 = biological target: ScHse1
How it was run: as §1

ScLsb1 = biological target: ScLsb1
How it was run: as §1

ScLsb2 = biological target: ScLsb2
How it was run: as §1

ScLsb3 = biological target: ScLsb3
How it was run: as §1

ScLsb4 = biological target: ScLsb4
How it was run: as §1

ScMyo3 = biological target: ScMyo3
How it was run: as §1

ScMyo5 = biological target: ScMyo5
How it was run: as §1

ScNbp2 = biological target: ScNbp2
How it was run: as §1

ScPex13 = biological target: ScPex13
How it was run: as §1

ScRvs167 = biological target: ScRvs167
How it was run: as §1

ScSho1 = biological target: ScSho1
How it was run: as §1

ScSla1-D1-D2 = biological target: ScSla1-D1-D2
How it was run: as §1

ScSla1-D3 = biological target: ScSla1-D3
How it was run: as §1

SpAbp1-D1 = biological target: SpAbp1-D1
How it was run: as §1

SpBbc1 = biological target: SpBbc1
How it was run: as §1

SpBzz1-D1 = biological target: SpBzz1-D1
How it was run: as §1

SpBzz1-D2 = biological target: SpBzz1-D2
How it was run: as §1

SpCyk3 = biological target: SpCyk3
How it was run: as §1

SpHof1 = biological target: SpHof1
How it was run: as §1

SpHof1-2 = biological target: SpHof1-2
How it was run: as §1

SpHof1-3 = biological target: SpHof1-3
How it was run: as §1

SpHse1 = biological target: SpHse1
How it was run: as §1

SpLsb1 = biological target: SpLsb1
How it was run: as §1

SpLsb4 = biological target: SpLsb4
How it was run: as §1

SpMyo1 = biological target: SpMyo1
How it was run: as §1

SpNbp2 = biological target: SpNbp2
How it was run: as §1

SpPex13 = biological target: SpPex13
How it was run: as §1

SpRvs167 = biological target: SpRvs167
How it was run: as §1

SpSla1-D1-D2 = biological target: SpSla1-D1-D2
How it was run: as §1

SpSla1-D3 = biological target: SpSla1-D3
How it was run: as §1

B1: unnamed (peptide)
chain: KKAPPPVVKPKPRNF
SPOT peptide array binding signal intensity (AgAbp1): 4680
SPOT peptide array binding signal intensity (AgBbc1): 58
SPOT peptide array binding signal intensity (AgBem1-D1): 44.5
SPOT peptide array binding signal intensity (AgBzz1-D1): 316
SPOT peptide array binding signal intensity (AgBzz1-D2): 101
SPOT peptide array binding signal intensity (AgCyk3): ≤ 0
SPOT peptide array binding signal intensity (AgFus1): 31
SPOT peptide array binding signal intensity (AgHof1): 63.5
SPOT peptide array binding signal intensity (AgHse1): 39
SPOT peptide array binding signal intensity (AgLsb1): 1.75
SPOT peptide array binding signal intensity (AgLsb4): 12.5
SPOT peptide array binding signal intensity (AgMyo5): ≤ 0
SPOT peptide array binding signal intensity (AgNbp2): 45
SPOT peptide array binding signal intensity (AgRvs167): 6
SPOT peptide array binding signal intensity (AgSho1): 15
SPOT peptide array binding signal intensity (AgSla1-D1-D2): 8
SPOT peptide array binding signal intensity (AgSla1-D3): 32.5
SPOT peptide array binding signal intensity (CaAbp1-D1): 3270
SPOT peptide array binding signal intensity (CaAbp1-D2): 6180
SPOT peptide array binding signal intensity (CaBbc1): 154
SPOT peptide array binding signal intensity (CaBem1-D1): 15.5
SPOT peptide array binding signal intensity (CaBzz1-D1): 1220
SPOT peptide array binding signal intensity (CaBzz1-D2): 2260
SPOT peptide array binding signal intensity (CaCyk3): 5
SPOT peptide array binding signal intensity (CaFus1): 45.5
SPOT peptide array binding signal intensity (CaHof1): 1
SPOT peptide array binding signal intensity (CaHse1): 1.25
SPOT peptide array binding signal intensity (CaLsb1): 2.5
SPOT peptide array binding signal intensity (CaLsb4): 15.5
SPOT peptide array binding signal intensity (CaMyo5): 1.5
SPOT peptide array binding signal intensity (CaNbp2): 36.5
SPOT peptide array binding signal intensity (CaRvs167): 11
SPOT peptide array binding signal intensity (CaRvs167-3): 8
SPOT peptide array binding signal intensity (CaSho1): 23
SPOT peptide array binding signal intensity (CaSla1-D1-D2): 3160
SPOT peptide array binding signal intensity (CaSla1-D3): 4.75
SPOT peptide array binding signal intensity (ScAbp1): 7880
SPOT peptide array binding signal intensity (ScBbc1): 3
SPOT peptide array binding signal intensity (ScBem1-D1): 6
SPOT peptide array binding signal intensity (ScBzz1-D1): 178
SPOT peptide array binding signal intensity (ScBzz1-D2): 60
SPOT peptide array binding signal intensity (ScCyk3): 7
SPOT peptide array binding signal intensity (ScFus1): 15
SPOT peptide array binding signal intensity (ScHof1): 3.5
SPOT peptide array binding signal intensity (ScHse1): 61
SPOT peptide array binding signal intensity (ScLsb1): 20.5
SPOT peptide array binding signal intensity (ScLsb2): 2
SPOT peptide array binding signal intensity (ScLsb3): ≤ 0
SPOT peptide array binding signal intensity (ScLsb4): 3.5
SPOT peptide array binding signal intensity (ScMyo3): ≤ 0
SPOT peptide array binding signal intensity (ScMyo5): ≤ 0
SPOT peptide array binding signal intensity (ScNbp2): 32
SPOT peptide array binding signal intensity (ScPex13): 0.5
SPOT peptide array binding signal intensity (ScRvs167): 5.17
SPOT peptide array binding signal intensity (ScSho1): 37.5
SPOT peptide array binding signal intensity (ScSla1-D1-D2): 3640
SPOT peptide array binding signal intensity (ScSla1-D3): 17
SPOT peptide array binding signal intensity (SpAbp1-D1): 2160
SPOT peptide array binding signal intensity (SpBbc1): 0.75
SPOT peptide array binding signal intensity (SpBzz1-D1): 318
SPOT peptide array binding signal intensity (SpBzz1-D2): 0.5
SPOT peptide array binding signal intensity (SpCyk3): 1
SPOT peptide array binding signal intensity (SpHof1): 12
SPOT peptide array binding signal intensity (SpHof1-2): 13.2
SPOT peptide array binding signal intensity (SpHof1-3): 31
SPOT peptide array binding signal intensity (SpHse1): 117
SPOT peptide array binding signal intensity (SpLsb1): 1140
SPOT peptide array binding signal intensity (SpLsb4): 27
SPOT peptide array binding signal intensity (SpMyo1): 7
SPOT peptide array binding signal intensity (SpNbp2): 43
SPOT peptide array binding signal intensity (SpPex13): 3.5
SPOT peptide array binding signal intensity (SpRvs167): ≤ 0
SPOT peptide array binding signal intensity (SpSla1-D1-D2): 5.5
SPOT peptide array binding signal intensity (SpSla1-D3): 10.5

B2: unnamed (peptide)
chain: AGKRRLPLVRFKASD
SPOT peptide array binding signal intensity (AgAbp1): 162
SPOT peptide array binding signal intensity (AgBbc1): 109
SPOT peptide array binding signal intensity (AgBem1-D1): 301
SPOT peptide array binding signal intensity (AgBzz1-D1): 44
SPOT peptide array binding signal intensity (AgBzz1-D2): 40.5
SPOT peptide array binding signal intensity (AgCyk3): 5
SPOT peptide array binding signal intensity (AgFus1): 783
SPOT peptide array binding signal intensity (AgHof1): 84
SPOT peptide array binding signal intensity (AgHse1): 1070
SPOT peptide array binding signal intensity (AgLsb1): 4
SPOT peptide array binding signal intensity (AgLsb4): 214
SPOT peptide array binding signal intensity (AgMyo5): 2
SPOT peptide array binding signal intensity (AgNbp2): 232
SPOT peptide array binding signal intensity (AgRvs167): 6
SPOT peptide array binding signal intensity (AgSho1): 218
SPOT peptide array binding signal intensity (AgSla1-D1-D2): 736
SPOT peptide array binding signal intensity (AgSla1-D3): 11.8
SPOT peptide array binding signal intensity (CaAbp1-D1): 1220
SPOT peptide array binding signal intensity (CaAbp1-D2): 806
SPOT peptide array binding signal intensity (CaBbc1): 259
SPOT peptide array binding signal intensity (CaBem1-D1): 80.5
SPOT peptide array binding signal intensity (CaBzz1-D1): 125
SPOT peptide array binding signal intensity (CaBzz1-D2): 147
SPOT peptide array binding signal intensity (CaCyk3): 69
SPOT peptide array binding signal intensity (CaFus1): 2040
SPOT peptide array binding signal intensity (CaHof1): 0.75
SPOT peptide array binding signal intensity (CaHse1): 71.5
SPOT peptide array binding signal intensity (CaLsb1): 2
SPOT peptide array binding signal intensity (CaLsb4): 173
SPOT peptide array binding signal intensity (CaMyo5): 3
